Experimental findings from PubChem BioAssay AID1628 (Sanford-Burnham Center for Chemical Genomics, 2009) are described below.

Hit rate of the full screen: of about 190,000 compounds, about 930 (0.49%) were called active. The list shows a part of the results. Potency and affinity values are given separately. Unmarked numbers belong to inactive results.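 How the source made its calls: active means z-score of insulin promoter reporter brightness in nuclei below -3 at 5 µM, with at least 500 cells counted; inconclusive means wells with under 500 cells, flagged as toxic or sparse; inactive means the rest.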

The nature of this experiment: insulin promoter down-regulators in MIN6 cells, imaging, high-content screening, mouse beta cells (AID 1628). Particulars: MIN6 insulin promoter GFP reporter, at 5 µM, hits give low values.
`CCOC(=O)c1nnn(-c2nonc2N)c1-c1ccc(OC)cc1`: the z-score is -5.06 (active).
Then `O=C(NCCc1ccc(Cl)cc1)c1cccs1`, with 1.56.
The same measure for `C/C(N)=C(/C#N)C(=O)CSc1nnnn1-c1ccc(C)cc1C`: -3.38 (active).
Turning to `COCCN(CCOC)Cc1c(C)[nH]c2c(C)c(C)ccc2c1=O`, the z-score was 0.72.
As to `CCCCN(CC)CCNC(=O)c1cc2c(C)nc3ccccc3c2o1`, the z-score was 0.65.
Consider `COc1ccc(NC(=O)C/C(C)=N/NC(=O)C(=O)Nc2cccc(Cl)c2C)c(OC)c1`, for which the z-score was 0.92.
The same measure for `O=[N+]([O-])c1ccc(-c2ccc(/C=N/Nc3nc(NCc4ccccc4)nc(N4CCOCC4)n3)o2)cc1`: 9.01; for `COc1cc(Cl)c(C)cc1NC(=O)CN(C)Cc1cccc(OC)c1OC`: 3.4; for `N#CC1=C(N)C(C#N)(C#N)[C@H](c2ccoc2)[C@H]2CN(Cc3ccccc3)CC=C12`: 5.86.
Consider `CCc1c(C)nc2ncnn2c1N1CCC(C(=O)NCc2cccc(OC)c2)CC1`, for which the z-score was -5.78 (active).
The same measure for `COc1ccccc1-c1c(C)c(C)nc(N)c1C#N`: -0.95; for `COc1ccc(C2C3=C(CCCC3=O)Nc3ccc4ncccc4c32)cc1OC` (stereo unspecified): 2.27.
Then `N#C/C(=C\c1ccc(N2CCCCC2)o1)C(N)=O`, with 7.37.
The same measure for `N#Cc1nc(N2CCOCC2)nc(N2CCOCC2)n1`: 3.26; for `CSc1nsc(/C=C/Nc2ccc(C)cc2)c1C#N`: 3.5; for `COc1ccc(-c2nnn(CC(=O)N(CCO)C(C(=O)NC3CCCC3)c3ccc(F)cc3)n2)cc1` (stereo unspecified): 3.28.
For the compound `O=C(CSCC(=O)N1CCCc2ccccc21)Nc1nc(-c2ccccc2)cs1`, the z-score is -4.03 (active).
The same measure for `CCC(C)N1C(=O)/C(=C/c2c(NCCCOC(C)C)nc3c(C)cccn3c2=O)SC1=S` (stereo unspecified): 13.1; for `CC(C)(CNS(=O)(=O)c1ccc(Cl)cc1)N1CCCCC1`: 3.62; for `COc1ccc(CNc2cc(NCCCO)c([N+](=O)[O-])c3nonc23)cc1`: 2.28.
For the compound `COc1cccc(-c2cc(C(=O)Nc3ccc4c(c3)OCCO4)c3ccccc3n2)c1`, the z-score is -4.93 (active).
The same measure for `O=C(/C=C/c1ccc(N2CCC(c3ccccc3)=N2)cc1)c1ccccc1`: 17.2.
The same measure for `CCc1ccc(CN(C)C(=O)CCc2nnc(-c3ccc(-c4ccccc4)cc3)o2)nc1`: -3.31 (active); for `CC(O)c1nc2ccccc2n1CCOc1ccccc1` (stereo unspecified): 1.64.
As for `COc1ccc2c(C(=O)CN(C)C3CCCCC3)c[nH]c2c1`, the z-score is 4.45.
The same measure for `Cc1ccc2[nH]c(-c3ccccc3)c(CN(C)C)c(=O)c2c1`: 4.17; for `CCc1c(C)nc2ncnn2c1N1CCC(C(=O)N2CCN(c3ccc(F)cc3)CC2)CC1`: -3.04 (active); for `CCOC(=O)C1=C(C)OC(N)=C(C#N)C1c1cc(SCC)oc1C` (stereo unspecified): 0.96.
In the case of `O=C(NCc1cn2ccccc2n1)c1ccco1`, the z-score was 3.67.
The same measure for `CCOc1ccc(C2C(C(=O)O)c3ccccc3C(=O)N2CCN2CCOCC2)cc1` (stereo unspecified): 4.94; for `CCN(CC)c1ccc(/C=N/NC(=O)c2cccc(S(=O)(=O)N3CCOCC3)c2)c(O)c1`: -6.39 (active); for `O=C(NN=C1CCN(Cc2ccccc2)CC1)c1cc(Br)ccc1O`: 1.47.
Then `COC(=O)c1ccc(NC(=O)CSc2nc3cccnc3n2C)cc1`, with -4.12 (active).
The same measure for `COc1cc(OC)cc(C(=O)N2CCC(N3CCCCCC3)CC2)c1`: 1.84; for `Cc1ccc2[nH]c3c(c2c1)CN(C(=O)CN1CCN(Cc2ccc4c(c2)OCO4)CC1)CC3`: -3.96 (active).
Take `Cc1cccc(OCC(=O)NNC(=O)Nc2cccc(Cl)c2)c1C`: the z-score was -5.42 (active).
Then `CCOC(=O)c1ccc2[nH]c3ccccc3c2c1`, with -0.27.
The same measure for `CCOc1ccc(NC(=O)NC2CC(=O)N(c3ccc(OC)cc3)C2)cc1` (stereo unspecified): 2.29; for `C=CCN1C(=O)/C(=C/C=C2/N(CC)c3ccc(S(=O)(=O)N(C)C)cc3N2CC)SC1=S`: 17.1.
The same measure for `Cc1ccccc1OCc1n(CC(=O)OC2CC(C)CCC2C(C)C)c2ccccc2[n+]1C` (stereo unspecified): -5.14 (active).
Regarding `CCN(CC)c1ccc(/C=C2/SC(=O)N(C(C)C)C2=O)o1`, the z-score is 17.3.
The same measure for `COc1cc(C)c(Cl)cc1S(=O)(=O)NCc1ccncc1`: -4.94 (active).
On to `CN1CCN(CC(=O)Nc2sc3c(c2C#N)CCC(C(C)(C)C)C3)CC1` (stereo unspecified), for which the z-score is -3.27 (active).
As to `COc1ccc(NC(=O)CCC(=O)OCc2ccc(Br)cc2)cc1`, the z-score was -5.13 (active).
In the case of `CCOC(=O)CSc1nc2cc3c(cc2cc1CC)OCCO3`, the z-score was 0.81.
As for `COc1cccc(N2CCN(c3ncccn3)CC2)c1`, the z-score is 3.1.
With `COc1ccc(OC)c(C2=NOC(C(=O)NCC3CCCO3)C2)c1` (stereo unspecified), the z-score was 3.67.
As to `CCCC1C2CN(C(C)C)CC=C2C(C#N)=C(N)C1(C#N)C#N` (stereo unspecified), the z-score was 16.1.
Turning to `CCS(=O)(=O)c1ccc2oc(SCC(=O)NC3CCCC(C)C3C)nc2c1` (stereo unspecified), the z-score was 4.28.
Then `CCCN1C(=O)/C(=C/C=C2\N(CC)c3ccccc3C2(C)C)SC1=S`, with 12.5; and `COc1ccc(C2CC(C(F)(F)F)n3nc(C(=O)NCc4cn(C)nc4C)c(Cl)c3N2)cc1` (stereo unspecified), with -9.71 (active); and `Cn1cc(/C=C2\SC(=S)N(NC(=O)c3ccccc3)C2=O)c2ccccc21`, with 6.71.
On to `Cc1cc2c(=O)n(Cc3ccco3)c(SCC(=O)c3ccc(Cl)s3)nc2s1`, for which the z-score is -9.67 (active).
Turning to `N#C/C(=C/c1ccc(-c2cc(C(=O)O)cc(C(=O)O)c2)o1)c1nc2ccccc2s1`, the z-score is 3.02.
Then `O=C1/C(=C/c2ccc(N3CCOCC3)o2)SC(=Nc2ccccc2)N1CCc1c[nH]c2ccccc12`, with 17.8; and `CN1C(=O)CC(N2CCN(Cc3ccc(Cl)cc3)CC2)C1=O` (stereo unspecified), with 3.88; and `O=C(O)c1ccn(COc2ccc(Br)cc2)n1`, with 4.62.
Then `O=C1S/C(=C/c2ccc(N3CCOCC3)o2)C(=O)N1Cc1c(F)cccc1Cl`, with 3.83; and `N#Cc1c(NC(=S)NC(=O)c2ccccc2)sc2c1CCN(CCc1ccccc1)C2`, with 5.28.
The same measure for `O=c1[nH]c(/C(Cl)=C/c2cccc(F)c2)nc2cc(C(F)(F)F)ccc12`: -4.9 (active); for `CC1(C)c2ccccc2N2CC(=O)NC21/C=C/c1ccco1` (stereo unspecified): 3.29; for `CC(C)(CO)C(O)C(=O)NCCC#N` (stereo unspecified): -1.31.
For `Cc1ccc(NC(=O)CCn2cccc2)cc1Cl`, the z-score is 3.23.
`O=C(c1cccs1)c1no[n+]([O-])c1C(=O)c1cccs1`: the z-score is 3.78.
Turning to `CCc1ccccc1NC1=CC(=O)CC(C)(C)C1`, the z-score is 1.6.
The same measure for `COc1cc(OC)cc(-c2cc3nc4c(c(N5CCN(c6ncccn6)CC5)n3n2)CCCC4)c1`: -3.61 (active); for `CN(C)c1ccc(/C=C2\N=C(c3ccc(Cl)c([N+](=O)[O-])c3)NC2=O)cc1`: 4.65; for `CC1CN(Cc2cc(=O)[nH]c(C3CC3)n2)CC(C)O1` (stereo unspecified): -3.69 (active).
The same measure for `COC1=CCC2([N+](=O)[O-])CN(CCO)CC1([N+](=O)[O-])C2` (stereo unspecified): 3.03.
Then `Cc1[nH]c2ccccc2c1Cc1nnc(SCC(N)=O)o1`, with 4.82; and `CC1(C)C=Cc2c(c3c(c4c(=O)c(-c5ccc(O)cc5)coc24)OC(C)(C)CC3)O1`, with -0.78.
`COc1ccc(-c2cc(C(F)F)n3ncc(C(=O)NCC4CCCO4)c3n2)cc1` (stereo unspecified): the z-score was -5.37 (active).
The same measure for `CC(C)(C)c1ccc(C(=O)c2c[nH]c(C(=O)NCC3CCCO3)c2)cc1` (stereo unspecified): -4.57 (active); for `COc1cccc(NC(=O)N2CCCC2C(=O)NC(C)C)c1` (stereo unspecified): -5.72 (active).
Take `COc1cccc(NC2C=CS(=O)(=O)C2)c1` (stereo unspecified): the z-score is 1.43.
`O=C(O)c1ccccc1-c1ccccc1C(=O)NNc1ccccc1`: the z-score was -3.66 (active).
The same measure for `COc1cc(=O)n(C)c2c(OCC3OC(C)(C)OC3(C)C)cccc12` (stereo unspecified): -0.95; for `COc1ccc(C2CC(=O)N(CCCN(C)CCc3ccc(OC)c(OC)c3)C2)cc1` (stereo unspecified): 1.63; for `Cc1cccc(N2CCN(C(c3ccccc3)c3nnnn3CC3CCCO3)CC2)c1C` (stereo unspecified): -3.05 (active).
In the case of `CN(CCC#N)C(=O)COC(=O)c1ccc(Cl)c(S(N)(=O)=O)c1`, the z-score was -5.92 (active).
Then `Cc1ccc(Nc2nc3c([nH]2)c(=O)n(C)c(=O)n3C)cc1`, with 3.32; and `Cc1ccc(C(=O)NCCn2c(N)c(C#N)c3nc4ccccc4nc32)cc1`, with 4.08.
On to `CN1/C(=C\C=C2/C(=O)Oc3ccccc3C2=O)C(C)(C)c2ccccc21`, for which the z-score is 8.51.
For `c1ccc(-n2ncc3c(N4CCN(c5ccccn5)CC4)nc(N4CCCCCC4)nc32)cc1`, the z-score is 4.11.
Then `OCCC1CN(Cc2cccn2-c2ncccn2)CCN1CCc1ccccc1` (stereo unspecified), with -3.43 (active).
Then `CCn1c(Cn2nnc(-c3ccccc3)n2)nnc1SCC(=O)Nc1ccc(C(C)=O)cc1`, with 4.86.
The same measure for `CC(NC(=O)/C(C#N)=C1\N=C(NC(=O)c2ccco2)c2ccccc21)c1ccccc1` (stereo unspecified): 3.68; for `CC(C)Oc1ccccc1C1CC(=O)Nc2cc3c(cc21)OCCO3` (stereo unspecified): -4.18 (active).
As for `CCN1C(=O)/C(=C/c2ccc(N3CCCC3)cc2)NC1=S`, the z-score is 15.8.
`CCN(CC)c1ccc(/C=C2\SC(=O)N(C(C)C)C2=O)o1`: the z-score is 17.4.
In the case of `COC(=O)c1ccccc1NC(=O)Cn1cnc2cc(C)c(C)cc21`, the z-score was -3.24 (active).
Then `CCCn1c(=N)n(CCOc2ccc(OC)cc2)c2ccccc21`, with -4.79 (active).
The same measure for `CC1(C)CC(=O)c2sc(NS(=O)(=O)Cc3ccccc3)nc2C1`: 1.07; for `CC(=O)Nc1ccc(C(=O)N/N=C/c2cc(Br)cc(Br)c2O)cc1`: -3.57 (active); for `c1ccc(CCNc2c3c(nc4ncnn24)CCC3)cc1`: -3.18 (active).
Take `CC(=O)Nc1ccc(N2C(=O)C3C4CC(=O)C(c5ccccc54)C3C2=O)cc1` (stereo unspecified): the z-score is -5.05 (active).
